Experimental findings from PubChem BioAssay (NCATS) are described below.

Inconclusive results are not listed. Unmarked numbers belong to inactive results. The source made the active and inactive calls. Calls follow the shape of the full dose curve. Square brackets hold non-standard residues; d marks the D form. Peptide text beside a SMILES is read from it. * marks the point of attachment. Nle = CCCC[C@H](N)C(=O)O; Cbz = O=C(OCc1ccccc1)*; CH2Cl = ClC*
Potency is read from the fitted curve at half-maximal effect.

The nature of one experiment: Confirmatory qHTS for VERO E6 Cytotoxicity Assay: Counterscreen for SARS-CoV-2 CPE Assay (AID 1508605). Also: nearly all actives have a fitted effect of over 60% in size. As to activity change, negative = cytotoxic: % is scaled to controls: 0 for no effect and ±100 for the full control effect. Particulars: cell viability luminescence; series mostly up to 20 µM; activity change, negative = cytotoxic: at the top concentration. Background: In qHTS, concentration-response curves come from the screen itself.
As to `C/C1=C\CCC2=CC(OC2=O)C(C)(C)/C=C/C1=O` (stereo not drawn), the “activity change, negative = cytotoxic” value is -24.5%.
Regarding `CCN(CC)CC1CCN(c2ncc3ncnc(Nc4ccc(F)c(Cl)c4)c3n2)CC1`, the Potency is 11.2 µM (active).
For `CC1=CC2OC3CC(O)[C@@](C)(C34CO4)[C@@]2(C)C(O)C1=O` (stereo partly drawn), the Potency was 3.55 µM (active).
Still for that read-out and setting: then `CO[C@H]1/C=C\C=C(\C)C(=O)NC2=CC(=O)C(NCCN(C)C)=C(C[C@@H](C)C[C@H](OC)[C@H](O)[C@@H](C)/C=C(/C)[C@@H]1OC(N)=O)C2=O`, with 5.62 µM (active).
With `CCC(C)CNCC(=O)N1CCc2sccc2C1COc1cccc(C)c1` (stereo not drawn), the “activity change, negative = cytotoxic” value was -17.3%.
As for `COc1ccc2c(c1)[C@]1(C[C@H]1c1ccc3c(/C=C/c4ccc(CN5C[C@@H](C)O[C@@H](C)C5)cc4)n[nH]c3c1)C(=O)N2`, the “activity change, negative = cytotoxic” value is -32.8%.

The next experiment can be described thus: Confirmatory qHTS for activators (rescue) of SARS-CoV-2 Cytopathic Effect (CPE) (AID 1508606). Also: nearly all actives have a fitted effect of over 70% in size. As to CPE rescue (activation): 0% is about no effect. The note with it: Vero E6 SARS-CoV-2 CPE rescue, viability luminescence; series mostly up to 20 µM; CPE rescue (activation): at the top concentration.
On to `COc1ccc(NS(=O)(=O)c2sc3ccc(Cl)cc3c2C)cc1N1CCNCC1`, for which the Potency is 10 µM (active).
Take `CCC(C)C(=O)OC1C(C)C2(O)C(C=C(CO)CC3(O)C(=O)C(C)=CC32)C2C(C)(C)C12OC(=O)C(C)C` (stereo not drawn): the “CPE rescue (activation)” value was 12.6% [at 10 µM].
On to `CC1OC2OC3C(OCC(O)C3O)OC(=O)C34CCC(C)(C)CC3C3=CCC5C6(C)CC(O)C(OC7OC(CO)C(O)C(O)C7OC7OCC(OC(=O)CC(C)(O)CC(=O)OC1C(OC1OCC(O)C(O)C1O)C2O)C(O)C7O)C(C)(CO)C6CCC5(C)C3(C)CC4O` (stereo not drawn), for which the “CPE rescue (activation)” value was -12.1% [at 10 µM].
For the compound `COc1ccc2c(c1)CN(C(=O)CCN1CCC(Cc3ccccc3)CC1)CCS2`, the Potency is 4.92 µM (active).
Take `CCCC[C@@H](C=O)NC(=O)[C@H](CC(C)C)NC(=O)[C@H](CC(C)C)NC(C)=O` (Ac-Leu-Leu-[Nle]-aldehyde): the Potency was 2 µM (active).
Same read-out and setting: then `C[C@H](NC(=O)[C@H](Cc1ccccc1)NC(=O)OCc1ccccc1)C(=O)CF`, with 0.126 µM (active).
For the compound `COC(=O)Nc1cc(Nc2cc(NC3CC3)c3ncc(C#N)n3n2)c(Cl)c(N2CCN(C)CC2)c1`, the “CPE rescue (activation)” value is -15.3%.
For `CCC[C@@H](NC(=O)N1C(=O)C(CC)(CC)[C@@H]1Oc1ccc(C(=O)N2CCN(C)CC2)cc1)c1ccc2c(c1)OCO2`, the Potency is 11.2 µM (active).
In the case of `CC1CCN(C(c2ccc(F)cc2)c2ccc(C(C)C(=O)O)cc2-c2ccc(C(F)(F)F)cc2)CC1` (stereo not drawn), the “CPE rescue (activation)” value was -11.1%.
Take `CCCCCCCCC(=O)N[C@H](CN1CCCC1)[C@H](O)c1ccc2c(c1)OCCO2`: the Potency is 8.91 µM (active).
`COc1cc(-n2cnc3cc(-c4ccc(Cl)cc4)sc3c2=O)ccc1OCCN1CCCC1`: the Potency was 3.55 µM (active).
The same measure, in the same setting: then `CC#C[C@@H](CC(=O)O)c1ccc(OCc2cccc(-c3ccc(C(F)(F)F)cc3)c2)cc1`, with 11.2 µM (active); and `CC(C)C[C@H](NC(=O)CNC(=O)OCc1ccccc1)C(=O)N[C@@H](Cc1ccccc1)C(=O)CCl` (Cbz-Gly-Leu-Phe-CH2Cl), with 1 µM (active); and `CCN(CC)CCCS(=O)(=O)N[C@H](CCc1ccccc1)c1nc(Cc2ccc(Br)cc2)no1`, with 11.2 µM (active).
For `C/C1=C\CCC2=CC(OC2=O)C(C)(C)/C=C/C1=O` (stereo not drawn), the Potency is 10 µM (active).
Consider `CCN(CC)CC1CCN(c2ncc3ncnc(Nc4ccc(F)c(Cl)c4)c3n2)CC1`, for which the “CPE rescue (activation)” value was -9.4%.
In the case of `CC1=CC2OC3CC(O)[C@@](C)(C34CO4)[C@@]2(C)C(O)C1=O` (stereo partly drawn), the “CPE rescue (activation)” value is 18% [at 40 µM].
